TRPV1 agonist = human TRPV1 agonism. actives 0.19% (n = 320,000). activation, % at 8.33 µM. TRPV1-expressing cells, Fluo-8 calcium influx, agonist mode. Q8NER1; in the data active means activation above about 80%; inconclusive means between about 30% and that limit; further: 0% is about no effect
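Fluo-8 calcium influx in TRPV1-expressing cells, kinetic read (ex 480/em 520 nm). Compound added and read 3 min for agonist activity, followed by capsaicin at EC20 final and 2 min further read for enhancement.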
D1 agonist = activates the human D1 dopamine receptor; activation, % at 2 µM; HEK293 T-REx D1 cells, calcium flux, agonist mode; AID 504660; actives 1% (n = 360,000); in the data active means activation above about 30%; further: 0% is about no effect
Target sequence (P21728 whole entry, looked up): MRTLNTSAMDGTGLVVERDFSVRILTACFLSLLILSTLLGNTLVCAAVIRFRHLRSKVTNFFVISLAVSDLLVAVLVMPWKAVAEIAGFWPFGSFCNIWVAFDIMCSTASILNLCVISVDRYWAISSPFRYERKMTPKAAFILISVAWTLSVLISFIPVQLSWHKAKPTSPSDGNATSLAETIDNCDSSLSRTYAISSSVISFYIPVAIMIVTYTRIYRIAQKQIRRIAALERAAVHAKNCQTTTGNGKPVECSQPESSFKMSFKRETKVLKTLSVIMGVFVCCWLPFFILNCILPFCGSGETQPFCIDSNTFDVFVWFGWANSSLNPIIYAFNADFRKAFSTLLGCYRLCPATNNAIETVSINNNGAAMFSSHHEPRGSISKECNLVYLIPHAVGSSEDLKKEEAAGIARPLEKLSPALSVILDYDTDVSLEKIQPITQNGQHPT
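Tetracycline-induced HEK293 TREx D1 cells, force-coupled to calcium signalling, were dye-loaded with a no-wash calcium kit. Compound was pin-added after a 10 s baseline. Fluorescence was read kinetically at 1 cycle/s for 180 s, with calcium rises flagged as agonism.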
D1 antag = blocks dopamine activation of the human D1 receptor; P21728; HEK293 TREx D1 cells, calcium flux, dopamine EC80; stronger effect = lower value; activity change, negative = inhibition, % at 10 µM; actives 3.2% (n = 360,000); AID 504652; in the data active means activity change below about -30%; further: on the % scale 0 is the no-effect control and ±100 the full control effect
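Tetracycline-induced HEK293 T-REx cells with force-coupled D1 receptor were loaded with a no-wash calcium dye. Compound was added after a 10 s baseline and read kinetically for 180 s; EC80 dopamine was then added and calcium flux followed another 180 s.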
TRPV1 potentiator = potentiators of human vanilloid receptor 1 (TRPV1) | Q8NER1 | TRPV1-expressing cells, Fluo-8 calcium influx, capsaicin EC20 potentiation | AID 540277 | potentiation, % at 8.33 µM | actives 0.02% (n = 320,000); in the data active means potentiation above about 80%; inconclusive means between about 30% and that limit; further: 0% is about no effect
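Cells expressing TRPV1 were dye-loaded with Fluo-8 and read kinetically: 10 s baseline, 3 min after compound (agonist portion), then 2 min after EC20 capsaicin (allosteric enhancer portion). Calcium-bound dye fluorescence at 480/520 nm.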
D1 PAM = potentiators of human D1 dopamine receptor; P21728; HEK293 TREx D1 cells, calcium flux, dopamine EC20 potentiation; potentiation, % at 10 µM; actives 0.036% (n = 360,000); AID 504651; in the data active means potentiation above about 30%; further: 0% is about no effect
Active calls of the source: *; ? = inconclusive; . = no result given. Compounds with a hit are over-represented: about 4.2% of the library has one in this group of screens.

SMILES	TRPV1 agonist	D1 agonist	D1 antag	TRPV1 potentiator	D1 PAM
COc1ccc(C(=O)Nn2c(C)nnc2-n2nc(C)cc2C)cc1OC	-3	-2	-31*	9	3
CCCCN(CCCC)C(=O)c1c[nH]c2ccc(S(=O)(=O)Nc3cccc(Cl)c3C)cc2c1=O	-3	1	0	7	-2
CCOc1ccc(-n2c(Cc3ccccc3)nnc2SCc2nc(-c3ccccc3C)no2)cc1	.	32*	-1	.	-1
CC(C)(C)OC(=O)NCC(=O)NNC(=O)c1nc2ccccc2[nH]1	.	0	2	.	-4
COc1cc(C(=O)NCCCc2nc3ccccc3n2Cc2cc(C)ccc2C)cc(OC)c1OC	1	5	-9	13	0
CN1CCN(/C(=N\O)c2nonc2N)CC1	-1	5	-42*	27	-10
COc1ccc(-n2nnnc2SCC(=O)NCCc2ccccc2)cc1	.	-1	6	.	-5
CC(C(=O)Nc1ccc2c(c1)OCCO2)n1nnc(-c2ccccc2)n1 (stereo not given)	15	14	-53*	-9	3
CCOC(=O)c1nn(-c2ccc(C)cc2)c(=O)cc1OCC(=O)Nc1cccc(OC)c1	7	4	-58*	-17	-6
CCOC(=O)[C@H]1[C@H]2COc3ccc(C)cc3[C@@H]2N2C(=O)c3cc(OC)c(OC)cc3NC(=O)[C@@]12C	2	3	4	0	4
Cn1c(C(=O)NCc2ccccc2F)cc2oc3ccccc3c21	.	3	-57*	.	-8
CC(=O)c1cccc(Nc2nn(-c3ccc(OC(F)(F)F)cc3)nc2C(C)=O)c1	.	6	-5	.	1
COc1cccc(CN(C)C(=O)c2cc(S(=O)(=O)N3CCCCCC3)ccc2OC)c1	10	0	1	-6	0
CC(C)N(C(=O)Cn1cc(S(=O)(=O)Cc2ccc(C(F)(F)F)cc2)c2ccccc21)C(C)C	.	4	-7	.	-4
CC(=O)c1cccc(Nc2nc(-c3ccccc3Cl)nc3ccccc23)c1	.	1	-26	.	-3
Cc1cc(C)c2c(=O)n(CC(=O)Nc3cccc(F)c3)sc2n1	21	12	-32*	-15	-1
O=C(Nc1ccccc1)c1ccc(-c2ccccc2C(F)(F)F)o1	?	-1	14	-3	-2
O=C(NCCc1c[nH]c2ccccc12)c1ccc([N+](=O)[O-])cc1	25	3	-49*	-10	-9
CS(=O)(=O)c1ccc(C(=O)OCC(=O)NC(=O)C2CCCCC2)cc1[N+](=O)[O-]	-1	7	-33*	?	-4
CC(C)N1CCc2c(sc(NC(=O)c3ccc(S(=O)(=O)N4CCc5ccccc54)cc3)c2C(N)=O)C1	3	32*	6	10	-3
O=C(NCCN1CCCC1=O)C1CCC(=O)N(CCc2ccc(Cl)cc2)C1 (stereo not given)	2	0	-10	10	2
Cc1ccccc1NC(=O)CSc1nc(-c2cccs2)nc2cc(=O)[nH]n12	0	2	-37*	9	8
COc1ccccc1N1CCN(C(=O)C2CCN(S(=O)(=O)Cc3ccccc3)CC2)CC1	.	0	5	.	-1
Cc1cccc(Cn2c(=O)n(-c3cc(C)cc(C)c3)c(=O)c3oc4ccccc4c32)c1	.	2	4	.	2
Cc1ccccc1CNC(=O)CN(c1cccc([N+](=O)[O-])c1)S(C)(=O)=O	4	4	-17	-5	-1
SMILES	TRPV1 agonist	D1 agonist	D1 antag	TRPV1 potentiator	D1 PAM
O=C(CN1CCN(c2ccccc2F)CC1)NCc1ccc(Cl)cc1	?	1	-7	0	-9
COc1cc(SC)ccc1C(=O)OCC(=O)NC1CCCCC1	18	1	-32*	?	2
Cc1ccccc1NC(=S)N(CCN1CCCCCC1)Cc1cccs1	16	1	-16	-7	-5
O=C(c1ccccc1)c1ccc2c(c1)OCCCO2	20	1	-40*	-20	-3
O=C(CSc1nc(=O)n(Cc2ccco2)c2c1CCC2)Nc1ccccc1C(F)(F)F	.	-3	.	.	-1
N#CC1=C(N)NC(SCc2ccc(F)cc2)=C(C#N)C12CCCCC2	7	10	-31*	-2	-4
Nc1nonc1/C(=N/O)N1CCN(CCO)CC1	-2	2	6	-8	0
CCN(CC)c1ccc(/C=C2/C(=O)c3ccc(C(=O)O)cc3C2=O)cc1	?	261*	-6	5	0
CCN1C(=NCCc2ccccn2)N[C@@H](c2cccc(C(F)(F)F)c2)C(C(=O)OC)=C1C	5	10	-1	-1	-3

Bioassay records from PubChem.
